In PubChem BioAssay (Tox21):
Several values for one entry are separate records, joined by “and”; a condition that tells them apart may be missing. Equal values may be shown once. Records with an inconclusive call do not appear. Where a call stands in place of a potency, no number is given. The source holds several records for some structures; these can differ, active in one and inactive in another. Activity calls are given as the source filed them. Unless noted, calls follow the shape of the dose curve; as a rule, active = well fitted curve in the direction sought with a large enough effect in the repeat runs; inconclusive = weak or mixed curves; inactive = no such curve, though single readings can be large; an effect the other way counts as inactive or inconclusive.

Assays:
[1] = Human pregnane X receptor (PXR) small molecule agonists, qHTS cell viability counter screen (AID 1346977); also: nearly all actives have a fitted effect of over 50% in size; also: potency is read from the fitted curve at half-maximal effect
Outline: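 After a 5hr pre-incubation, PXR-Luc HepG2 cells received compounds plus positive control in DMSO and were kept 24hr at 37C. Cell viability was quantified by fluorescence from CellTiter-Fluor added for the final hour.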

[2] = Caspase-3/7 induction in HepG2 cells by small molecules, qHTS assay (AID 1346978); also: nearly all actives have a fitted effect of over 15% in size; also: potency is read from the fitted curve at half-maximal effect
Outline: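 Wild-type HepG2 cells, 2,000/well, settled 5 hr at 37 C and 5% CO2, then compound-treated for 17 hr; caspase-3/7 activity read by luminescent Caspase-Glo 3/7 after 30 min at room temperature.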

[3] = Caspase-3/7 induction in CHO-K1 cells by small molecules, qHTS cell viability counter screen (AID 1346979); also: nearly all actives have a fitted effect of over 35% in size; also: potency is read from the fitted curve at half-maximal effect
Outline: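 Multiplexed with Caspase-Glo 3/7 in CHO-K1 cells, this counter screen added CellTiter-Fluor after 16hr of compound exposure and recorded fluorescence 1hr later.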

[4] = Caspase-3/7 induction in CHO-K1 cells by small molecules, qHTS assay (AID 1346980); also: nearly all actives have a fitted effect of over 15% in size
Outline: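 Wild-type CHO-K1 cells exposed to compounds for 17hr at 37 C, 5% CO2. Caspase-3/7 activity then measured by Caspase-Glo 3/7 luminescence after 30min at room temperature.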

[5] = Caspase-3/7 induction in HepG2 cells by small molecules, qHTS cell viability counter screen (AID 1346981); also: series mostly up to about 92 µM; nearly all actives have a fitted effect of over 30% in size
Outline: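 Wild-type HepG2 cells (2,000/well) were allowed to settle for 5 hr at 37 C, 5% CO2, then dosed with compounds in DMSO by pin transfer. After 16 hr at 37 C, CellTiter-Fluor was added and fluorescence read 1 hr later.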

[6] = molecular target: Nuclear receptor subfamily 1 group I member 2 (Homo sapiens) (UniProt O75469); assay: Human pregnane X receptor (PXR) small molecule agonists, qHTS assay (AID 1346982); also: nearly all actives have a fitted effect of over 35% in size; also: potency is read from the fitted curve at half-maximal effect
Outline: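 PXR-Luc HepG2 cells (CYP3A4 promoter-driven luciferase) were seeded in medium with 5% charcoal-stripped FBS, left 5 hr at 37 C, then exposed to compounds in DMSO for 24 hr. Luminescence was read after ONE-Glo addition.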

[7] = molecular target: Acetylcholinesterase (Homo sapiens) (UniProt P22303); assay: Acetylcholinesterase (AChE) small molecule antagonists: colormetric cell-based qHTS assay (AID 1347395; calls by dose curve; also: nearly all actives have a fitted effect of over 30% in size)
Outline: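 In this cell-based qHTS, attached SH-SY5Y cells were treated with test chemicals for 30 min, after which acetylthiocholine hydrolysis was followed by DTNB colour development over 90 min at 37 C.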

[8] = molecular target: Acetylcholinesterase (Homo sapiens) (UniProt P22303); assay: Acetylcholinesterase (AChE) small molecule antagonists: enzyme-based qHTS assay (AID 1347397; calls by dose curve; also: nearly all actives have a fitted effect of over 55% in size); settings: Potency: AChE enzyme activity inhibition
Outline: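 Enzyme inhibition was scored from DTNB-detected thiocholine formed by recombinant human AChE acting on acetylthiocholine. The 30 min compound preincubation and 10 min substrate reaction were both run at room temperature, with DMSO as vehicle control.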

[9] = molecular target: Acetylcholinesterase (Homo sapiens) (UniProt P22303); assay: Acetylcholinesterase (AChE) small molecule antagonists: fluorescence cell-based qHTS assay (AID 1347398; calls by dose curve; also: nearly all actives have a fitted effect of over 50% in size); settings: Potency: AChE activity
Outline: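 Endogenous acetylcholinesterase of SH-SY5Y neuroblastoma cells is measured in situ. After overnight attachment and 30 min compound exposure, cells receive acetylthiocholine and Thiolite Green; fluorescence is read after 40 min at room temperature.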

[10] = molecular target: Acetylcholinesterase (Homo sapiens) (UniProt P22303); assay: Acetylcholinesterase (AChE) small molecule antagonists: enzyme-based qHTS assay with human liver microsomes (AID 1347399; calls by dose curve; also: nearly all actives have a fitted effect of over 60% in size); settings: Potency: qHTS inhibition
Outline: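 Recombinant human AChE (50 mU/mL in the enzyme mix) and human liver microsomes (0.25 mg/mL final) were preincubated with compound and NADPH (0.25 mg/mL final) for 30 min at 37 C. Acetylthiocholine/DTNB was then added; thiocholine was read colorimetrically after 10 min at room temperature.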

[11] = molecular target: Cytochrome P450 2D6 (Homo sapiens) (UniProt P10635); assay: Cytochrome P450 Family 2 Subfamily D Member 6 (CYP2D6) small molecule antagonists: luciferase reporter qHTS assay (AID 1671196); also: nearly all actives have a fitted effect of over 50% in size; also: potency is read from the fitted curve at half-maximal effect
Outline: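 CYP2D6 enzyme–substrate mix was held with compound for 10 min at room temperature, then NADPH regeneration solution was added and the reaction ran 1 h at room temperature. Luciferin product was detected by luminescence after 20 min with detection reagent.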

[12] = molecular target: Cytochrome P450 2C19 (Homo sapiens) (UniProt P33261); assay: Cytochrome P450 Family 2 Subfamily C Member 19 (CYP2C19) small molecule antagonists: luciferase reporter qHTS assay (AID 1671197); also: nearly all actives have a fitted effect of over 65% in size; also: potency is read from the fitted curve at half-maximal effect
Outline: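 Quantitative high-throughput screen of the Tox21 library using CYP2C19 with proluciferin substrate. Reaction: NADPH regeneration, 37C, 1 h, after 10 min compound preincubation at room temperature. Readout: luminescence.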

[13] = molecular target: Cytochrome P450 2C9 (Homo sapiens) (UniProt P11712); assay: Cytochrome P450 Family 2 Subfamily C Member 9 (CYP2C9) small molecule antagonists: luciferase reporter qHTS assay (AID 1671198); also: nearly all actives have a fitted effect of over 50% in size; also: potency is read from the fitted curve at half-maximal effect
Outline: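 P450-Glo proluciferin substrate with CYP2C9 enzyme; 10 min RT preincubation, then NADPH regeneration 1 h at 37C; luciferin detection reagent 20 min RT, luminescence in relative luminescence units.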

[14] = molecular target: Cytochrome P450 1A2 (Homo sapiens) (UniProt P05177); assay: Cytochrome P450 Family 1 Subfamily A Member 2 (CYP1A2) small molecule antagonists: luciferase reporter qHTS assay (AID 1671199); also: nearly all actives have a fitted effect of over 50% in size; also: potency is read from the fitted curve at half-maximal effect
Outline: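 Human CYP1A2 activity measured with a P450-Glo proluciferin substrate; compounds in DMSO preincubated 10 min at room temperature with enzyme-substrate mix, then NADPH regeneration system added for 1 h. Luciferin detection reagent, 20 min, luminescence read.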

[15] = molecular target: Voltage-gated inwardly rectifying potassium channel KCNH2 (Homo sapiens) (UniProt Q12809); assay: Human Ether-a-go-go-Related Gene (hERG) channel small molecule antagonists: fluorescence cell-based qHTS assay (AID 1671200)
Outline: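 Cell line hERG-U2OS; dye FluxOR II, 1 h RT dark; Tl+ stimulus; ex 480/em 540 nm, read each second for 2 min.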

[16] = molecular target: Cytochrome P450 3A4 (Homo sapiens) (UniProt P08684); assay: Cytochrome P450 Family 3 Subfamily A Member 4 (CYP3A4) small molecule antagonists: luciferase reporter qHTS assay (AID 1671201)
Outline: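 Room-temperature assay throughout: 10 min compound–enzyme/substrate preincubation, 1 h reaction after NADPH regeneration solution, 20 min detection. Luciferin formed from proluciferin substrate is quantified by luminescence.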

[17] = molecular target: Nuclear receptor subfamily 1 group I member 2 (Homo sapiens) (UniProt O75469); assay: CYP3A4 induction through human pregnane X receptor (PXR) by small molecules, qHTS assay (AID 1346984); also: nearly all actives have a fitted effect of over 40% in size
Outline: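 DPX-2 cells (HepG2 co-transfected with PXR and CYP3A4 promoter-luciferase) treated with compounds 24 h at 37C; luciferin-IPA CYP3A4 substrate 3uM final added for 3 h, then One-Glo; luminescence read. qHTS format.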

[18] = molecular target: Nuclear receptor subfamily 1 group I member 2 (Homo sapiens) (UniProt O75469); assay: Human pregnane X receptor (PXR) activation by small molecules, qHTS assay (AID 1346985); also: nearly all actives have a fitted effect of over 40% in size
Outline: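 DPX-2 cells (HepG2 co-transfected with a PXR response element and a CYP3A4-promoter luciferase construct) were seeded at 2,000 per well, rested 5 hr at 37C, then exposed to DMSO-dissolved compounds for 24 hr. Activation was read as luciferase luminescence.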

[19] = molecular target: Nuclear receptor subfamily 1 group I member 2 (Rattus norvegicus) (UniProt Q9R1A7); assay: Rat pregnane X receptor (rPXR) activation by small molecules, qHTS assay (AID 1346983); settings: rPXR luciferase reporter cells, One-Glo luminescence, 24 h; max activation: stronger effect = higher value; also: nearly all actives have a fitted effect of over 20% in size
Outline: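 Cell-based rPXR activation assay: rPXR cells, 2,000 per well, rested 5hr at 37 C, then exposed to compounds in DMSO for 24 hr at 37 C. Luciferase activity read by One-Glo luminescence after 30 min at room temperature.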

Voltage-gated inwardly rectifying potassium channel KCNH2 (Homo sapiens), sequence (Q12809 whole entry, looked up): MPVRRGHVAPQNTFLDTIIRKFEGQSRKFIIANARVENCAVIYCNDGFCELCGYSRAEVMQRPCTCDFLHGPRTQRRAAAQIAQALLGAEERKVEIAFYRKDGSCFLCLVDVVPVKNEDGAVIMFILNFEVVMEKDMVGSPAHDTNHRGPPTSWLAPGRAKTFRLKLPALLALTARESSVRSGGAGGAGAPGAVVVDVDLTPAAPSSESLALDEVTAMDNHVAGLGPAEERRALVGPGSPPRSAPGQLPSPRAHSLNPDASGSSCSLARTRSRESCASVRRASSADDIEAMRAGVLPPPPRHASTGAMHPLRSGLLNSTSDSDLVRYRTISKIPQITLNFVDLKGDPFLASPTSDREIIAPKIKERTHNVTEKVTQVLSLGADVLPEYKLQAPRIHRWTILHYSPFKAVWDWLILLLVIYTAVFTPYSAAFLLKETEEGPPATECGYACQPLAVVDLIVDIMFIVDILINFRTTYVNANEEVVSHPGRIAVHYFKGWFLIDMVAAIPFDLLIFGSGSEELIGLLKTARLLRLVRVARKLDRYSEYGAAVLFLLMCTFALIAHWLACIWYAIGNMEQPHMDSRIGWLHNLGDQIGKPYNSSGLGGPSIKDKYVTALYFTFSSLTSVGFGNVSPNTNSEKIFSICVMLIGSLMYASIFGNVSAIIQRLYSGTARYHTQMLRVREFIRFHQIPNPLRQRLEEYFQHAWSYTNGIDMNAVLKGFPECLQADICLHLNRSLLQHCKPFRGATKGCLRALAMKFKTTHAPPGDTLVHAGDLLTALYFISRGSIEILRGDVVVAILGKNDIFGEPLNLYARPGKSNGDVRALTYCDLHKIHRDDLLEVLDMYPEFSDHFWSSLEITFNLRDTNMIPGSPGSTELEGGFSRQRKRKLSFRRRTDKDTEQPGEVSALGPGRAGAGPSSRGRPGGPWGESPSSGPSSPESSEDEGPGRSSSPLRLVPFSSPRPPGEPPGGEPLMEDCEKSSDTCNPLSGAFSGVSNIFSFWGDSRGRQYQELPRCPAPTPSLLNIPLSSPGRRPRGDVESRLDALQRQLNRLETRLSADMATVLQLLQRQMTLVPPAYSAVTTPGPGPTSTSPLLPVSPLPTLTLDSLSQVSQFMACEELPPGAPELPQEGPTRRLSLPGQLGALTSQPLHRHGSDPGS
Acetylcholinesterase (Homo sapiens), sequence (P22303 whole entry, looked up): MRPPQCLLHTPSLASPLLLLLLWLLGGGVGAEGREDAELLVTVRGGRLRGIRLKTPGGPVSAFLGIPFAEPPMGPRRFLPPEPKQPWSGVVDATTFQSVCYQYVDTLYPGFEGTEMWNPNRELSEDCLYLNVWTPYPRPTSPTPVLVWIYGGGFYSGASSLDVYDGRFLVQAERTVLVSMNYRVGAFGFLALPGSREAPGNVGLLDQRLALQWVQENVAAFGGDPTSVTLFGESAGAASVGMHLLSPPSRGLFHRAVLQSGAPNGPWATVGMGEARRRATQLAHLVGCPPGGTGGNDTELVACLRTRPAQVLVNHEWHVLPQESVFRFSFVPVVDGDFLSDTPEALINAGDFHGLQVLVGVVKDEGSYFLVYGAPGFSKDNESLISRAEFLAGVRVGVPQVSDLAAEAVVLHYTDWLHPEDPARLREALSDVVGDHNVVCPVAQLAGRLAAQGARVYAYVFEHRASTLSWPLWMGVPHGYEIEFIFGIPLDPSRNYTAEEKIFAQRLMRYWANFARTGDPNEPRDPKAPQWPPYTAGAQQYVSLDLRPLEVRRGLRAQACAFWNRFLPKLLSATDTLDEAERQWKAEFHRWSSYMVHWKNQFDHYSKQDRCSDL
Cytochrome P450 3A4 (Homo sapiens), sequence (P08684 whole entry, looked up): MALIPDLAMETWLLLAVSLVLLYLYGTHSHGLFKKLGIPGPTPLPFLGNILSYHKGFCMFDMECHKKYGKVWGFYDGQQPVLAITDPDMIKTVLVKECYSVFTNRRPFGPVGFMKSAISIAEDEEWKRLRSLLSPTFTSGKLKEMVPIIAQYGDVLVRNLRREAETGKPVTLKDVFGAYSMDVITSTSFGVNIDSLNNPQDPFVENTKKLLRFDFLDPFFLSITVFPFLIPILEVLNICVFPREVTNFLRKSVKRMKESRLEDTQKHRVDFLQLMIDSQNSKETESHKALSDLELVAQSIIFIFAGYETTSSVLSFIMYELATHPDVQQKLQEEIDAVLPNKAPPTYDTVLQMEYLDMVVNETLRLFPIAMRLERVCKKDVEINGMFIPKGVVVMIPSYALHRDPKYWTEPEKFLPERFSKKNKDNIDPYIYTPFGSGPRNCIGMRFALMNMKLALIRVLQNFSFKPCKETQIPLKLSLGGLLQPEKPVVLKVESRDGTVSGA
Cytochrome P450 1A2 (Homo sapiens), sequence (P05177 whole entry, looked up): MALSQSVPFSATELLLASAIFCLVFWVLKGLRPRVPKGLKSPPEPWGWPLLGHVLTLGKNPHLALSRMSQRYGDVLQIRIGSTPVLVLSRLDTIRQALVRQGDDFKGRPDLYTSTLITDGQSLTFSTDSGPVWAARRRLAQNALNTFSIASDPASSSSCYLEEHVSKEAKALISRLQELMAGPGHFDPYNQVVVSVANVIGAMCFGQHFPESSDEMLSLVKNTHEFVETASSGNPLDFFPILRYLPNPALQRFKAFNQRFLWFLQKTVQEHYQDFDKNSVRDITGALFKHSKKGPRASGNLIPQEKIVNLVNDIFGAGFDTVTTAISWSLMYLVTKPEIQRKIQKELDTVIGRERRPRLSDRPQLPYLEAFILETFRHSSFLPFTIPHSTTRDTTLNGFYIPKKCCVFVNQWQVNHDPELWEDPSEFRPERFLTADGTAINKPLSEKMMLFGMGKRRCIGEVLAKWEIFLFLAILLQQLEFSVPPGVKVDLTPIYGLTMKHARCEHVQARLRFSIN
Cytochrome P450 2C9 (Homo sapiens), sequence (P11712 whole entry, looked up): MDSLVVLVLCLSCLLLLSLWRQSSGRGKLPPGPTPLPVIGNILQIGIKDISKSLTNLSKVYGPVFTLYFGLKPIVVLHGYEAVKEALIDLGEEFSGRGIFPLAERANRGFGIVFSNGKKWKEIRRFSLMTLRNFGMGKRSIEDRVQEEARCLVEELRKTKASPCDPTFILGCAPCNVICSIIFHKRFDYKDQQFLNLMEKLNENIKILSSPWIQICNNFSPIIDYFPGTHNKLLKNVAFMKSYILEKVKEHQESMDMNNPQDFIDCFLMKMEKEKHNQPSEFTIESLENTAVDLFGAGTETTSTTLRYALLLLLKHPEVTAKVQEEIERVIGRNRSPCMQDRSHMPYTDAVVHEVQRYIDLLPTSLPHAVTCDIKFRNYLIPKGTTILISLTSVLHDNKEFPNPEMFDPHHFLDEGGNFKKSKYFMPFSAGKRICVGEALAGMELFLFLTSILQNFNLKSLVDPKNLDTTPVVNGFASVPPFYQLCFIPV
Cytochrome P450 2D6 (Homo sapiens), sequence (P10635 whole entry, looked up): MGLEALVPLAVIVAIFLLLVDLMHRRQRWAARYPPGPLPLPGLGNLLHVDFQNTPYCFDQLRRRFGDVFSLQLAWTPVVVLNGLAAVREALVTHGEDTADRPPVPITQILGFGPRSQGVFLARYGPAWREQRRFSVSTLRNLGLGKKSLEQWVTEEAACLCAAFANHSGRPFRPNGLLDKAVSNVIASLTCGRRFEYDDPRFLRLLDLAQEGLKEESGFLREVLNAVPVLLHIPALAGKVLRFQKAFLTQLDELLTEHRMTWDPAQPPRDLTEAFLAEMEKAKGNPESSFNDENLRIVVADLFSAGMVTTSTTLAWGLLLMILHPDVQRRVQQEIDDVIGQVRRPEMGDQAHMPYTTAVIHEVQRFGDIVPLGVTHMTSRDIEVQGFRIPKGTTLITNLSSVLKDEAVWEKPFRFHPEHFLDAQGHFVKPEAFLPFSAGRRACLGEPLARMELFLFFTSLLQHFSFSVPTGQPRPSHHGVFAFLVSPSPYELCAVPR
Cytochrome P450 2C19 (Homo sapiens), sequence (P33261 whole entry, looked up): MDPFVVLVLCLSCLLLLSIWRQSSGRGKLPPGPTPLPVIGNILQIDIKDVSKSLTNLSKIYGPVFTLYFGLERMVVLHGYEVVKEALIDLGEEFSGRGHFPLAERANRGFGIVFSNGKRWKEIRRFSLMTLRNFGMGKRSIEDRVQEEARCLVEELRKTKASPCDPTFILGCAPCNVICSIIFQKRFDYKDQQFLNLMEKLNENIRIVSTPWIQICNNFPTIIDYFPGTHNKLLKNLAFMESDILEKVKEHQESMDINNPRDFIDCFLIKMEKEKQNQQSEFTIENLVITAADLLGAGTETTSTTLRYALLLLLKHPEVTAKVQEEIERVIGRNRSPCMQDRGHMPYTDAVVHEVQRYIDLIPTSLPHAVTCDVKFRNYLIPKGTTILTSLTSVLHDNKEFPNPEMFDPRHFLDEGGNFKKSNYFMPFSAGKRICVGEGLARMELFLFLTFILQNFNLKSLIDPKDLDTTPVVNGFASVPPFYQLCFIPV
Nuclear receptor subfamily 1 group I member 2 (Homo sapiens), sequence (O75469 whole entry, looked up): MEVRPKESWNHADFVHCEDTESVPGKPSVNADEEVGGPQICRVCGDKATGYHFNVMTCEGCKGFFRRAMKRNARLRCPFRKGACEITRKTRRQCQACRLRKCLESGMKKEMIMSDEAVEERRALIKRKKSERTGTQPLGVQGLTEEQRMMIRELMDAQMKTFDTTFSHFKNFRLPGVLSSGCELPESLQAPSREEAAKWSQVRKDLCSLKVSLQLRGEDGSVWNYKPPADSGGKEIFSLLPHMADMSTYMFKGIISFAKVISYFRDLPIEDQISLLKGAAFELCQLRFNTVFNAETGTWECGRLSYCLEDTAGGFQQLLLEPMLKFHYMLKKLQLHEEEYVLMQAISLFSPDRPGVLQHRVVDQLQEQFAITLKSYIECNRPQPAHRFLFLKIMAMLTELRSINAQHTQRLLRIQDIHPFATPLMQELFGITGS

| Structure (SMILES) | Potency [1] | Potency [2] | Potency [3] | Potency [4] | Potency [5] | Potency [6] | Potency [7] | Potency [8] | Potency [9] | Potency [10] | Potency [11] | Potency [12] | Potency [13] | Potency [14] | Potency [15] | Potency [16] | Potency [17] | Potency [18] | max activation [19] |
| --- | --- | --- | --- | --- | --- | --- | --- | --- | --- | --- | --- | --- | --- | --- | --- | --- | --- | --- | --- |
| Nc1nc(N)nc(Cl)n1 | inactive | inactive | inactive | inactive | inactive | inactive | inactive | inactive | inactive | inactive | inactive | inactive | inactive | inactive | inactive | inactive |  |  |  |
| C#CC1(O)CCCCC1 | inactive | inactive | inactive | inactive | inactive | inactive | inactive | inactive | inactive | inactive | inactive | inactive | inactive | inactive | inactive | inactive |  |  |  |
| CCN(CC)C(=S)S | 28.2 µM (active) and inactive | inactive and 27.1 µM (active) | 13.8 µM (active) and 7.65 µM (active) and 27.3 µM (active) | inactive | inactive | 27.1 µM (active) and 61.1 µM (active) | inactive |  | inactive | inactive | inactive | 71.6 µM (active) and 50 µM (active) and inactive | 62.9 µM (active) and 31.7 µM (active) | 40.3 µM (active) | inactive |  | inactive | inactive |  |
| C[N+]1(C)[C@@H]2CC[C@H]1CC(OC(=O)C(CO)c1ccccc1)C2 (stereo partly drawn) | inactive | inactive | inactive | inactive | inactive | inactive | inactive | inactive | inactive | inactive | inactive | inactive | inactive | inactive | inactive | inactive | inactive | inactive | 5.17% (inactive) and -0.275% (inactive) |
| c1cc[n+]2c(c1)-c1cccc[n+]1CC2 | 13.3 µM (active) | inactive | inactive | inactive | inactive | inactive | inactive | inactive | inactive | inactive | 7.76 µM (active) | 9.77 µM (active) | inactive | 30.9 µM (active) | inactive |  |  |  |  |
| O=[N+]([O-])c1ccccc1-c1ccccc1 | inactive | inactive | inactive | inactive | inactive | inactive | inactive | inactive | inactive | inactive | inactive | 35.6 µM (active) | 25.2 µM (active) | 1.59 µM (active) | inactive | inactive |  |  |  |
